Screening data (PubChem BioAssay)
This is a sample that favours compounds with a hit; in the whole collection about 6.1% have one here.
D1 antag: antagonists of human D1 dopamine receptor; P21728; HEK293 TREx D1 cells, calcium flux, dopamine EC80; hits give low values; activity change, negative = inhibition, % at 10 µM; hit rate 3.2% among 360,000; AID 504652; in the data active = activity change below about -30%; also: % is scaled to controls: 0 for no effect and ±100 for the full control effect
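After overnight tetracycline induction at 30 C, force-coupled D1 HEK293 cells took up a no-wash calcium dye at room temperature. Compounds were added and monitored 180 s, and the response to EC80 dopamine was then recorded.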
DRD3 agonist: activates the human D3 dopamine receptor; P35462; D3R DiscoveRx beta-arrestin cells, luminescence, 90 min; max activation, %; hit rate 0.58% among 410,000; AID 652048; in the data active = max activation above about 30%; also: 0% is about no effect
Target sequence (P35462 whole entry, looked up): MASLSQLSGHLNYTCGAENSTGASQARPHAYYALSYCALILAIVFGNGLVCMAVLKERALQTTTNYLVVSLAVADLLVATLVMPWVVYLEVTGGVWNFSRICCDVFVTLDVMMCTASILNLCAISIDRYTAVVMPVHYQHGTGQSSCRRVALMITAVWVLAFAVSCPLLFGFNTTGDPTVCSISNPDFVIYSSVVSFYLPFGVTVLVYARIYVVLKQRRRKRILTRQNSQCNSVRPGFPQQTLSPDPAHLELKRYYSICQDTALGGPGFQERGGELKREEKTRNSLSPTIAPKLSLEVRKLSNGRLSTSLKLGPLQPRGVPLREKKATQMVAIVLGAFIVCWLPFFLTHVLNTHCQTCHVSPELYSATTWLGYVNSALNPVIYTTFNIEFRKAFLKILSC
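Agonist mode: compounds and dopamine controls were applied to plated cells for 90 min at 37 degrees C after an overnight attachment at 1500 cells/well. Luminescent read-out followed 30 - 60 minutes at room temperature with DiscoveRx detection reagent.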
D1 PAM: human D1 dopamine receptor positive modulation; potentiation, % at 10 µM; HEK293 TREx D1 cells, calcium flux, dopamine EC20 potentiation; hit rate 0.036% among 360,000; in the data active = potentiation above about 30%; also: 0% is about no effect
D1 ag: agonists of human D1 dopamine receptor; HEK293 T-REx D1 cells, calcium flux, agonist mode; AID 504660; P21728; activation, % at 2 µM; hit rate 1% among 360,000; in the data active = activation above about 30%; also: 0% is about no effect
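Tetracycline-induced HEK293 TREx D1 cells, force-coupled to calcium signalling, were dye-loaded with a no-wash calcium kit. Compound was pin-added after a 10 s baseline. Fluorescence was read kinetically at 1 cycle/s for 180 s, with calcium rises flagged as agonism.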
DRD3 antagonist: antagonists of human D3 dopamine receptor; hit rate 2.5% among 360,000; P35462; D3R cells, DiscoveRx beta-arrestin luminescence, antagonist mode; hits give low values; max response, negative = inhibition, %; in the data active = max response below about -50%; inconclusive = no clear call, values can overlap the other calls; also: % is scaled to controls: 0 for no effect and ±100 for the full control effect
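Cells plated overnight at 1500 cells/well, then exposed to library compounds with dopamine controls for 90 minutes at 37 degrees C. DiscoveRx reagent added for 30–60 minutes at room temperature; luminescence read, quantitative HTS format.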
The depositor's hits bear a star.

Screening Cc1ccc(CN2CCC(c3cc(-c4cccs4)n[nH]3)CC2)cc1 returned D1 antag -15.9, DRD3 agonist -6.0, D1 PAM -7.1, D1 ag 8.7 and DRD3 antagonist -77.6*.
For O=C1CCC[C@@H]2[C@@H](Cc3ccccc3)[C@H](N3CCN(c4ccccc4)CC3)C[C@@H]3CCN1[C@@H]32 the results were DRD3 agonist -20.4 and DRD3 antagonist 0.0.
Screening COc1ccc(S(=O)(=O)N2CCCC(C(=O)Nc3ccc(OC)c(OC)c3)C2)cc1 (centres undefined) returned D1 antag -31.1*, DRD3 agonist -2.2, D1 PAM -1.6, D1 ag -0.6 and DRD3 antagonist 15.8.
`Cc1ccc(S(=O)(=O)c2cnc(SCC(=O)Nc3ccc4c(c3)OCCO4)[nH]c2=O)cc1` gave D1 antag 2.4, DRD3 agonist -10.9, D1 PAM 0.4 and D1 ag 1.4.
For CN(Cc1ccccc1)S(=O)(=O)c1ccc(NC(=O)C2CCCCC2C(=O)O)cc1 (centres undefined) the results were DRD3 agonist -12.8 and DRD3 antagonist 17.2.
For O=C(C1CCC(=O)N1Cc1ccccc1Cl)N1CCN(c2ccc(F)cc2)CC1 (centres undefined) the results were D1 antag -48.2*, DRD3 agonist 4.6, D1 PAM -6.0, D1 ag -0.4 and DRD3 antagonist 7.1.
For COc1cccc(-c2nn(C)c3sc(C(=O)N4CCN(c5cccc(C)c5)C(C)C4)cc23)c1 (centres undefined) the results were D1 antag 10.1, DRD3 agonist 48.0*, D1 PAM 0.1 and D1 ag 2.4.
Screening COc1ccc(C(=O)Nc2oc(-c3ccccc3)c(-c3ccccc3)c2C#N)cc1 returned D1 antag 3.0, DRD3 agonist -17.3, D1 PAM -2.7, D1 ag 0.9 and DRD3 antagonist -63.8*.
For CC(c1ccccc1)N1C(=O)c2ccc(C(=O)Nc3ccccc3C(=O)O)cc2C1=O (centres undefined) the results were D1 antag -7.0, DRD3 agonist 31.8*, D1 PAM -3.6, D1 ag -0.2 and DRD3 antagonist 105.4.
For CC(C)C(=O)NC(=S)Nc1ccc(S(=O)(=O)N(C)C)cc1 the results were D1 antag 0.9, DRD3 agonist -1.9, D1 PAM -6.6, D1 ag 10.2 and DRD3 antagonist -3.2.
Screening C[C@H]1O[C@@H](O[C@H]2CC[C@@]3(C)[C@H](CC[C@@H]4[C@@H]3C[C@@H](O)[C@]3(C)[C@@H](C5=CC(=O)OC5)CC[C@]43O)C2)C[C@H](O)[C@@H]1O[C@H]1C[C@H](O)[C@H](O[C@H]2C[C@H](O)[C@H](O[C@@H]3O[C@H](CO)[C@@H](O)[C@H](O)[C@H]3O)[C@@H](C)O2)[C@@H](C)O1 returned DRD3 agonist 8.0.
COc1ccc(C(=O)c2sc(Nc3ccccc3)c(C(=O)Nc3ccc(OC)c(OC)c3)c2N)cc1 was read as D1 antag -1.3, DRD3 agonist -5.4, D1 PAM 0.9, D1 ag 2.4 and DRD3 antagonist inconclusive.
For COc1cccc(-c2nn(-c3ccc(C)cc3)cc2C(=O)NCC2CCCO2)c1 (centres undefined) the results were D1 antag -19.9, DRD3 agonist -22.1, D1 PAM -2.2, D1 ag 0.5 and DRD3 antagonist -22.8.
`C/C(=N\Nc1cccc(C(=O)O)c1)c1ccc(Cl)s1` gave D1 antag -59.1*, DRD3 agonist 2.7, D1 PAM 5.0, D1 ag 4.9 and DRD3 antagonist 0.0.
Screening COC(=O)C(C(=O)OC)c1ccccc1CNS(=O)(=O)c1ccc(C)cc1 returned DRD3 agonist -2.2 and DRD3 antagonist 4.6.
`COc1cc(O)ccc1-c1nc2cc(C)ccn2c1Nc1ccccc1C` gave D1 antag 3.0, DRD3 agonist 4.8, D1 PAM -0.8 and D1 ag -0.7.
For CC[C@@]1(C(=O)OC)N[C@H](CN(C)S(=O)(=O)c2ccc(C(C)(C)C)cc2)[C@@H]2C(=O)N(C)C(=O)[C@@H]21 the results were DRD3 agonist 41.0* and DRD3 antagonist 29.2.
`C[C@H](O)CN(C)C` gave DRD3 agonist 8.3.
COc1ccc(CCNc2ccc(C(CC(N)=O)NC(=O)c3cc(OC)ccc3OC)cc2[N+](=O)[O-])cc1 (centres undefined) was read as D1 antag 1.5, DRD3 agonist -21.6, D1 PAM -4.2, D1 ag 1.6 and DRD3 antagonist 0.0.
COC(=O)c1ccc(NC(=O)COc2ccc([N+](=O)[O-])cc2)cc1 was read as D1 antag -35.1*, DRD3 agonist -5.4, D1 PAM -4.4, D1 ag 18.0 and DRD3 antagonist 4.7.
For c1ccc(CNc2nc(N3CCN(Cc4ccccc4)CC3)nc3ccccc23)cc1 the results were D1 antag -34.8*, DRD3 agonist -29.7, D1 PAM -14.1, D1 ag 7.6 and DRD3 antagonist -93.0*.
